# Assay results: PubChem BioAssay (NCATS)
# Inconclusive results are not listed. Where a call stands in place of a potency, no number is given. Unmarked numbers belong to inactive results. The source made the active and inactive calls. Calls come from the whole dose curve; as a rule, active = well fitted inhibition curve with a large enough effect; inconclusive = small, poorly fitted or top-dose-only effect; inactive = flat fitted curve, though single readings scatter.
# Experiment: P-glycoprotein substrates identified in KB-8-5-11 adenocarcinoma cell line, qHTS therapeutic library screen (AID 1346987); note: nearly all actives have a fitted effect of over 65% in size
# Conditions: KB-8-5-11 (P-gp overexpressing) viability, CellTiter-Glo, 72 h; series mostly up to 44.5 µM
# In short: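 In this qHTS, P-gp-rich KB-8-5-11 cells received library compounds across a concentration range. Viability was quantified by luminescence after 72 h at 37 degree C.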
SMILES,Potency,"activity change, negative = cytotoxicity"
COc1cc2c(cc1OC)N1C(=O)C[C@@]34C=CC[N@+]5([O-])CC[C@H]2[C@H](CC3)[C@@]145,inactive,
CC(C)CC(=O)OC[C@@]1(O)C[C@@]23CC[C@H]4[C@@](C)(CCC[C@@]4(C)C(=O)O)[C@@H]2CC[C@@H]1C3,inactive,
CC(C)[C@](O)(c1ccc2cc(OC(F)F)c(OC(F)F)cc2c1)c1cn[nH]n1,inactive,
O=C(OC1C=C(CO)C2C(OC3OC(CO)C(O)C(O)C3O)OC=CC12O)c1ccc(O)cc1 (stereo not drawn),inactive,
C=C1CC[C@@H]2C(C)(C)CCC[C@@]2(C)[C@@H]1CC/C(=C/C(=O)OC)COC(C)=O,inactive,
CC1(C)CCC2(C(=O)O)CCC3(C)C(=CCC4C5(C)CCC(O)C(C)(CO)C5C(O)CC43C)C2C1 (stereo not drawn),inactive,
COc1cc(O)cc2c1C(=O)OC(C)C2 (stereo not drawn),inactive,
C=C1CC/C=C(/CO)C(=O)C[C@@H]2[C@@H]1C[C@@]2(C)COC(C)=O,inactive,
CC(C)Oc1ccc(-c2nc(-c3cccc4c3CCC4NCCC(=O)O)no2)cc1C#N (stereo not drawn),inactive,
C/C1=C\CC(C)(C)/C=C/C/C(C(=O)O)=C/CC1,inactive,
COC(=O)C(Cc1ccccc1)NC(=O)c1ccccc1 (stereo not drawn),inactive,
COC(=O)C1=CO[C@@H](O[C@@H]2O[C@H](CO)[C@@H](O)[C@H](O)[C@H]2O)[C@@H]2[C@@H](C(=O)O)CC[C@H]12,inactive,
COC(=O)[C@@H](NC(=O)[C@H](CC(C)C)NC(=O)N(Cc1ccccc1)C[C@@H](O)[C@H](Cc1ccccc1)NC(=O)OC(C)(C)C)C(C)C,,-2.72% [at 9.29 µM]
CO[C@@H]1[C@]2(O)C(=O)N3/C=C\C(C)(C)c4[nH]c5ccccc5c4/C=C\3C(=O)N2[C@]23[C@H](CO)C(C)(C)N2c2ccccc2[C@]13O,inactive,
C/C(=C\CC[C@H](CO)[C@@H]1CC[C@]2(C)C3=C(CC[C@@]12C)[C@@]1(C)CCC(=O)C(C)(C)C1CC3)C(=O)O (stereo partly drawn),inactive,
CC(=O)O[C@@H]1[C@H](OC(C)=O)C[C@@]2(C)C(CC[C@@H](C)[C@]23Cc2c(O)cc4c(c2O3)CN([C@@H](CCC(=O)O)C(=O)O)C4=O)C1(C)C (stereo partly drawn),inactive,
C=C1CCC(OC(C)=O)C2(C)CC3OC(=O)C(C)=C3CC12 (stereo not drawn),inactive,
COc1c(O[C@@H]2O[C@H](CO)[C@@H](O)[C@H](O)[C@H]2O)c(CCC(=O)O)cc2ccoc12,inactive,
COc1ccc(/C=C/C(=O)O[C@@H]2[C@@H](O)[C@@H](O)[C@H](O[C@H]3[C@@H]4C=CO[C@@H](O[C@@H]5O[C@H](CO)[C@@H](O)[C@H](O)[C@H]5O)[C@@H]4[C@@]4(CO)O[C@@H]34)O[C@H]2C)cc1,inactive,
O=C(CC1CC(c2ccc(F)cc2F)=NO1)N1CCOCC1 (stereo not drawn),inactive,
O=C(NC1CCN(CC(F)(F)F)CC1)c1ccc(-c2cccc(F)c2)nc1,inactive,
COc1ccc(CCC(=O)O)c(O[C@@H]2O[C@H](CO)[C@@H](O)[C@H](O)[C@H]2O)c1,inactive,
O=C(O)CC1(O)C(=O)Nc2ccccc21 (stereo not drawn),inactive,
C/C(=C\CCC(C)C1CC(O)C2(C)C3CCC4C(C)(C)C(OC5OCC(O)C(O)C5O)CCC45CC35CC(O)C12C)C(=O)O (stereo not drawn),inactive,
OC[C@H]1O[C@@H](Oc2cc(O)cc(-c3cc4ccc(O[C@@H]5O[C@H](CO)[C@@H](O)[C@H](O)[C@H]5O)cc4o3)c2)[C@H](O)[C@@H](O)[C@@H]1O,inactive,
COc1c(C)c(OCC=C(C)C)cc2c1COC2=O,inactive,
C=C(C)[C@@]1(O)C[C@@]2(C)C(=CC1=O)CC[C@@H](O)[C@@H]2C,inactive,
C[C@@H]1O[C@@H](O[C@H]2[C@H](OC(=O)[C@]34CCC(C)(C)C[C@H]3C3=CCC5[C@@]6(C)C[C@@H](O)[C@@H](O[C@@H]7O[C@H](CO)[C@@H](O)[C@H](O)[C@H]7O)[C@@](C)(CO)C6[C@H](O)C[C@@]5(C)[C@]3(C)CC4)OC[C@H](O)[C@@H]2O)[C@H](O)[C@H](O[C@@H]2OC[C@](O)(CO)[C@H]2O)[C@H]1O[C@@H]1OC[C@@H](O)[C@H](O[C@H]2O[C@H](C)[C@@H](O)[C@H](O)[C@@H]2O)[C@H]1O (stereo partly drawn),,2.77% [at 9.29 µM]
